High-throughput results as filed in PubChem.
This is one part of a sample in which hits are shown more often than they occur.
TbPYK inhibitor = qHTS of Trypanosoma Brucei Inhibitors. pyruvate kinase (Trypanosoma brucei), Q57TT1. TbPYK enzyme, Kinase-Glo Plus ATP luminescence, 45 min. Potency, µM (highest dose often 76.8 µM), inactives show at the highest dose activity, negative = inhibition, actives largely listed as inhibitors. hit rate 0.12% among 410,000. AID 624173, 2012; further: potency means the concentration at half of the fitted maximal effect; on the % scale 0 is the no-effect control and ±100 the full control effect; nearly all actives have a fitted effect of over 50% in size
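Enzyme and substrate buffer are dispensed first and compound is pin-transferred. ADP at 130 uM final then starts the reaction, which runs 45 min at room temperature. Detection reagent is added for 10 min before luminescence is imaged.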
FBPA Giardia inh = qHTS Assay for Inhibitors of Fructose-1,6-bisphosphate Aldolase from Giardia Lamblia; A8B2U2; Potency, µM (doses to about 59.6 µM), for the others: at the top dose activity, negative = inhibition, hits mostly inhibitors; hit rate 0.71% among 290,000; purified Giardia FBPA; AID 2451, 2010; further: potency means the concentration at half of the fitted maximal effect; on the % scale 0 is the no-effect control and ±100 the full control effect; nearly all actives have a fitted effect of over 55% in size
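Giardia FBPA (40 nM reagent) was preincubated 10 min at RT with compound (up to 57.5 uM final), then substrate plus GAPDH/TPI/NAD/arsenate coupling system with diaphorase/resazurin was added; resorufin fluorescence (525/598 nm) was read after 20 min.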
RE007 growth inh = qHTS Assay for Inhibitors of the HIV-1 protein Vpr. S. pombe RE007 Vpr strain, BacTiter-Glo ATP luminescence, 24 h. Potency, µM (doses to about 92.2 µM), for the others: at the highest dose activity change, negative = less growth, most hits filed as inhibitors. hit rate 0.21% among 360,000. AID 651644, 2012; active means well fitted falling curve with a large enough effect; inconclusive means small, poorly fitted or top-dose-only effect; inactive means no such curve, though single readings can be large or run the other way; further: potency means the concentration at half of the fitted maximal effect; on the % scale 0 is the no-effect control and ±100 the full control effect; nearly all actives have a fitted effect of over 50% in size
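Fission yeast strain RE007, carrying one chromosomally integrated HIV-1 vpr copy, was seeded at OD 0.01 in PMG+AL medium with 23 nL pinned compound. After 24 h at 30 °C and 99% humidity, viability was read by BacTiter-Glo luminescence.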
Shiga toxin inh = A qHTS for Small Molecule Inhibitors of Shiga Toxin. Vero cells, Shiga toxin protein synthesis inhibition reporter. inhibition, % at 38.7 µM. hit rate 9.2% among 290,000; in the data active means inhibition mostly above about 28%, no sharp cut-off; inactive means mostly below about 43%; further: 0% is about no effect
LmPK inhibitor = qHTS Assay for Inhibitors of Leishmania Mexicana Pyruvate Kinase (LmPK). Potency, µM (doses to about 57.5 µM), inactives show at the highest dose activity change, negative = inhibition, usual class: inhibitors. purified LmPK, Kinase-Glo ATP luminescence, 1 h. hit rate 0.37% among 290,000; further: potency means the concentration at half of the fitted maximal effect; on the % scale 0 is the no-effect control and ±100 the full control effect
Target sequence (Q27686 whole entry, looked up): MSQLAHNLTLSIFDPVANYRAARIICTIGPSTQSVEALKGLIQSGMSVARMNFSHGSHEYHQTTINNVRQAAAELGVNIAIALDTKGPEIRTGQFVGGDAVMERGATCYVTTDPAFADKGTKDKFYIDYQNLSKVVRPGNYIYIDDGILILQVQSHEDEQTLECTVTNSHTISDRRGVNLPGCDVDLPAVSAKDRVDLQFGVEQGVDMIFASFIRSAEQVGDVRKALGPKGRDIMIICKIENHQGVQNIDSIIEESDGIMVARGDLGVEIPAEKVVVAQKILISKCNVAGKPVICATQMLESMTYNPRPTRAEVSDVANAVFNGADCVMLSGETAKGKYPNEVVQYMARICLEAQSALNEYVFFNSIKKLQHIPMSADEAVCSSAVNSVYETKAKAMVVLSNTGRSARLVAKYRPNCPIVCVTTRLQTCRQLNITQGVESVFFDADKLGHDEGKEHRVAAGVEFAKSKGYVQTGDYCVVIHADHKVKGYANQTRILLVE
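ATP generated from ADP (0.1 mM) and PEP (0.5 mM) by 0.1 nM LmPK over 1 h at room temperature (pH 7.2 imidazole buffer) was detected by coupled luciferase luminescence. Values were normalized to uninhibited and no-enzyme wells.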
Cycloheximide cs = Cycloheximide Counterscreen for Small Molecule Inhibitors of Shiga Toxin | hit rate 12% among 300,000 | max response, % | cell reporter, cycloheximide protein synthesis inhibition counterscreen; in the data active means max response mostly above about 13%, no sharp cut-off; inactive means mostly below about 14%; further: read at 38.3 µM for the half of the compounds with a filed dose; 0% is about no effect
* = called active by the depositor; i = inactive; ? = inconclusive; / = no result given; ! = not confirmed by another sample; [ ] = remark or other dose. Unless noted, the call rests on the fitted dose curve; in most records, active means well fitted curve in the direction sought with a large enough effect; inconclusive means small, poorly fitted or top-dose-only effect, or another doubt; inactive means no such curve, though single readings can be large; an effect the other way counts as inactive or inconclusive.

SMILES | TbPYK inhibitor | FBPA Giardia inh | RE007 growth inh | Shiga toxin inh | LmPK inhibitor | Cycloheximide cs
C=CCc1c(NCCO)nc(C)[nH]c1=O | -5% | 6% | 3% | 32 | 1% | 20*
COc1cccc(CNC(=O)Cc2ccc(NC(=O)N3CCSc4ncccc43)cc2)c1OC | -19%[15.4 µM] | / | / | / | / | /
COc1ccc2nc(N3CCCC(C(=O)NCCCN4CCN(C)CC4)C3)sc2c1 (configuration not stated) | -3% | -2% | 26% | -2 | -3% | 16
Cc1[nH]n(C(N)=S)c(=O)c1N=Nc1ccc(S(=O)(=O)N2CCCC2)cc1 | -9% | ? | 0% | 23 | -1% | 19*
Clc1ccc(CN=C2Nc3ccccc3CS2)cc1 | 0% | 0% | -7% | 64* | 1% | 34*
COc1ccc(NC(=O)/C=C/c2cc(OC)c(OC)c(OC)c2)cn1 | -10% | 1% | -5% | 14 | 0% | 8
COc1cc2[nH]c3c(=O)n4c(nc3c2cc1OC)SCCC4 | -4% | -9% | 7% | 31* | -1% | 25*
COc1ccc(S(=O)(=O)N2CCC3(CC2)CC(=O)c2ccccc2O3)cc1OC | 5% | / | 1% | / | / | /
COC(=O)[C@@H]1O[C@@H](c2c(OC)c(OC)c(C)c(OC)c2OC)[C@H](C)[C@@H](O)[C@@H]1C | / | 1%[12.9 µM] | / | / | / | /
COc1ccc2sc(NCc3ccccc3)nc2c1 | 3% | 15% | -13% | 146* | -5% | 48*
O=C(CSc1nnc2ccccn12)Nc1ncc(Cl)cc1Cl | 2% | 3% | 21% | 36 | 0% | 23*
CC(=O)NC12CC3CC(C1)CC(C(=O)OCC(=O)NC(=O)c1cccn1C)(C3)C2 | -20% | 1% | -2% | 70 | -2% | 20*
Cc1cn(CC(=O)NCC(c2ccccc2)c2ccccc2)c(=O)[nH]c1=O | -6% | / | 8% | / | / | /
CCCc1nc2ccccc2c(=O)n1/N=C/c1c(C)[nH]n(-c2ccc(C)cc2)c1=O | -6% | ? | 16µM* | 11 | ? | 9
COc1ccc(N(CC(=O)NCCc2ccccc2)S(=O)(=O)c2ccccc2)c(OC)c1 | 4% | / | / | / | / | /
CCc1cc(C(=O)N2CCN(c3ccccc3)CC2)no1 | -2% | / | / | / | / | /
O=C(CCSc1ccccc1)NCCSCc1ccccc1 | 1% | 3% | -6% | -2 | 2% | 7
CCCc1nc2ccccc2c(=O)n1/N=C/c1ccccc1O | 4% | -5% | 1% | 59 | 4% | 47*
O=C(COc1ccc([N+](=O)[O-])cc1Cl)NCC1CCCO1 (configuration not stated) | 0% | 0% | 0% | 46* | 7% | 16*
C[C@@H]1CN(Cc2nc(-c3cccs3)no2)C[C@H](C)O1 | 7% | 6% | -4% | 21 | -11% | 5
C=CCN(C(C(=O)OC)C(C)C)S(=O)(=O)C=C (configuration not stated) | / | 0% | / | -2 | / | -3
CC(C)c1nn2c(=O)cc(COC(=O)c3ccc(NC(=O)C4CCCCC4)cc3)nc2s1 | -7% | / | / | / | / | /
CCOC(=O)c1ccc(OCC(=O)c2ccc(O)cc2O)cc1 | 4% | 10% | 1% | 50* | 3% | 18*
COc1ccc(-c2cc(C(=O)N3CCCc4ccccc43)no2)cc1 | 2% | 7% | -8% | 94* | 0% | 44*
Cc1onc(-c2ccccc2)c1-c1n[nH]c(=S)n1-c1ccccc1Cl | ? | -8% | -7% | -15 | 18µM* | -6
SMILES | TbPYK inhibitor | FBPA Giardia inh | RE007 growth inh | Shiga toxin inh | LmPK inhibitor | Cycloheximide cs
COc1ccc(C2=C(c3ccccc3)OC(OC)c3cc(F)ccc32)cn1 (configuration not stated) | -5% | / | 8% | / | / | /
CC1CC(C)CN(C(=O)C2CCN(S(=O)(=O)c3cccs3)CC2)C1 (configuration not stated) | -1% | 5% | 6% | -7 | -3% | -4
Cc1ccc(S(=O)(=O)c2nc(-c3ccccc3F)oc2N2CCCCC2)cc1 | 2% | / | / | / | / | /
CC(C)Sc1snnc1-c1ccccc1 | 2% | 7% | 0% | 13 | -9% | 9
Cc1cccc(/C(N)=N/OC(=O)c2ccc3c(c2)OCO3)c1 | ? | -7% | 35µM* | 43* | 4.5µM* | 42*
CCCOc1cccc(C(=O)N(Cc2ccc(C)o2)C2CCS(=O)(=O)C2)c1 (configuration not stated) | -2% | / | / | / | / | /
Cc1cc(O)c(C(=O)/C=C/c2ccc(Cl)cc2)c(=O)o1 | 6% | -8% | 1% | 50* | 4% | 32*
CC(C)(C)C(=O)/C=C/Nc1ccccc1O | -5% | -19% | ? | 32 | 1% | 8
CC1CCN(C(=O)CSc2ccc(-c3ccc4c(c3)OCCO4)nn2)CC1 | -5% | / | -13% | 35 | -11% | 20*
O=c1cc(-c2ccccc2Cl)oc2cc(O)cc(O)c12 | 3% | 0% | 22% | 94* | 1% | 46*
O=C(Nc1ccc(O)c2c(=O)cc(-c3ccccc3Cl)oc12)c1ccc(Cl)cc1Cl | 1% | 2% | -11% | -11 | 4% | -2
COc1ccccc1C(=O)Nc1ccc2c(c1)n(C)c(=O)n2C | 1% | 1% | 3% | -4 | -1% | -2
CNC(=S)NCCCCc1cnc[nH]1 | / | 11µM* | / | -7 | / | -1
O=C(Nc1ccc(Cl)cc1)NC1CCCC1Cc1ccco1 (configuration not stated) | -2% | -25% | 7% | 47* | 6% | 41*
CC(C)=NO[C@@H](C)CN1CCCCc2nc(C)c(C)cc21 | / | -1%[12.9 µM] | / | / | / | /
O=C(NNC(=S)Nc1ccccc1)NNC(=S)Nc1ccccc1 | -16% | 4% | 9% | 5 | 1% | -3
COc1ccc(CNC(=O)c2cn(-c3cccc(OC)c3)c(=O)c3ccccc23)cc1 | 0% | / | / | / | / | /
Brc1ccc(-c2csc(-c3nc(-c4ccc(Br)s4)cs3)n2)cc1 | 0% | / | / | / | / | /
COc1ccc(C(=O)CC(=O)C(=O)Nc2cccc(F)c2)cc1 | -9% | 2% | -23% | 50* | 1% | 19*
COc1cccc(/C=C/c2nc(C#N)c(NCC(C)C)o2)c1 | -12% | 0% | 5% | 85* | -1% | 29*
Clc1ccc(NCc2ccsc2)cc1 | / | ? | / | 27* | -6% | 13*
Cc1ccc(/C=N/NC(=O)c2nn(C)cc2Cl)cc1 | -2% | -1% | -10% | 47* | ? | 34*
